This assay in a line: modulation of TERT promoter-driven luciferase – cell-based, luciferase reporter, human, primary screen (AID 1259240). As to conditions: A2780 TERT promoter luciferase reporter, 16 h; at 20 µM, fold versus average of vehicle-only wells unless noted. For orientation: In a reporter assay the amount or activity of a reporter protein is the signal.

Molecules are shown by their SMILES. A number with no mark means an inactive call. Calls of active or inactive are those of the source. No stated cut-off is given here; in the data, active means fold change mostly below about -2 (no sharp cut-off); inactive means mostly above about -1.8.

Regarding `N#Cc1cnn2c(C(F)(F)F)cc(-c3cccs3)nc12`, the fold change is 1.09.

On to `Cc1cc(Cl)cc2c1NC(c1cccnc1)C1CC=CC21` (centres undefined), for which the fold change was -2.25 (active).

As for `CCOC(=O)C1CC2CCCN2C12C(=O)N(Cc1ccccc1)c1ccccc12` (centres undefined), the fold change is -1.82 [at 20 µM].

For the compound `Cc1oc(-c2ccccc2F)nc1CN1C(=O)CN=C(c2ccccc2)c2ccccc21`, the fold change was -1.14.

For `CC1N=C(c2ccccc2F)c2cc(Cl)ccc2N(Cc2cc(=O)n3ccccc3n2)C1=O` (centres undefined), the fold change was -1.26.

Take `CCN1CCN(c2ccc3nncn3n2)CC1`: the fold change is -1.39.

As for `CC12CC(c3ccccc3O1)C(C(=O)OCc1ccccc1)C(=O)N2` (centres undefined), the fold change was -2.11 [at 20 µM] (active).

With `Cc1nnc2ccc(N3CCN(C)CC3)nn12`, the fold change is -1.19 [at 20 µM].

Regarding `Clc1ccc(Cl)c2c1NC(c1cccnc1)C1CC=CC21` (centres undefined), the compound was called inactive.

Values taken from PubChem BioAssay AID1259240 (Keith Lab, Institute of Cancer Science, University of …, 2017).
